The source of these data is PubChem BioAssay (Tox21).

Each structure is given as a SMILES string. Values joined by “and” are separate entries in the source; they are usually repeats but may differ in a detail not shown here. Identical values can stand only once. Inconclusive results are not listed. A call without a number means that no potency is given here. Some compounds were tested as several samples or in several runs, with calls that do not always agree. Active and inactive are the calls of the source. Calls come from the whole dose curve; as a rule, active = well fitted cell-killing curve with a large enough effect in the repeat runs; inconclusive = weak or mixed curves, or effect the other way; inactive = flat fitted curve, though single readings scatter.
Potency is the fitted concentration of half-maximal effect.

The nature of the experiment: qHTS RealTime-Glo MT Cell Viability Assay in HEK293 cells - 32 hour (AID 1224868). For activity change, negative = cytotoxic: top concentration of the series differs between compounds. Note: nearly all actives have a fitted effect of over 50% in size. The note with it: RealTime-Glo luminescence; series mostly up to 76.8 µM. From the text:
National Center for Advancing Translational Sciences [NCATS]
NIH Chemical Genomics Center [NCGC]
U.S. Environmental Protection Agency [EPA]
National Institutes of Environmental Health Sciences [NIEHS]
National Toxicology Program [NTP]
U.S. Food and Drug Administration [FDA]
Measure of cell viability is critical in the cell-base assay. Analysis of cell viability is necessary for the characterization of cell responses to cytotoxic drugs and environmental stress. A RealTime-Glo MT Cell Viability Assay to monitor cell viability in real time of continues cell culture during 40 hours of compound treatment was used to screen Tox21 10K library compounds in Hek293 cells. The RealTime-Glo MT Cell Viability Assay is a nonlytic, homogeneous, bioluminescent method to measure cell viability in real time using a simple, plate-based method. The assay involves adding NanoLuc luciferase and a cell-permeant prosubstrate to cells in culture. Viable cells reduce the proprietary prosubstrate to generate a substrate for NanoLuc luciferase. This substrate diffuses from cells into the surrounding culture medium, where it is rapidly used by the NanoLuc Enzyme to produce a luminescent signal. The signal correlates with the number of viable cells, making the assay well suited for cytotoxicity studies.
Tox21 Assay Protocol Summary:
The mixture of Hek293 cell suspension and reagents were dispensed at 600cells/6 ul/well in 1536-well tissue culture treated black solid bottom plates using a Multidrop dispenser. After the assay plates were incubated at a 37 C/5% CO2 incubator for 5 hours, 23 nL of compounds dissolved in DMSO, positive and negative controls was transferred to the assay plate by a pintool work station. The plates were incubated at 37 C for 40 hours. The luminescence intensity were measured at 0h, 8h, 16h, 24h, 32h and 40h time points using ViewLux plate reader during compound treatment.
Background: In qHTS, concentration-response curves come from the screen itself.
In the case of `C=C(C)[C@H]1CN[C@H](C(=O)O)[C@H]1CC(=O)O`, the Potency result was “inactive”.

Turning to `CCOC(=O)COc1ccc(Cl)cc1Cl`, the Potency result was “inactive”. Still for that read-out and setting: for `CCN(CCO)CCn1c(Cc2ccccc2)nc2c1c(=O)n(C)c(=O)n2C` the value was “inactive”. For `BrCC1CO1` (stereo not given), the Potency entry was “inactive”. Still for that read-out and setting: for `CCN1CCCC1CNC(=O)C(O)(c1ccccc1)c1ccccc1` (stereo not given) the value was “inactive”; for `BrCc1ccc(Br)cc1`, “inactive”; for `Clc1ccc(C(Cl)(Cl)Cl)cn1`, “inactive”.

As for `C=C1C[C@@H]2[C@H](CC[C@]3(C)C(=O)CC[C@@H]23)[C@@]2(C)C=CC(=O)C=C12`, the Potency entry was “inactive”. On the same count and under the same terms, for `COc1cccc(C=O)c1` the value was “inactive”; for `C#CCOC(=O)/C=C(C)/C=C/CC(C)CCCC(C)C` (stereo not given), “inactive”.

Regarding `CCOC(=O)C(Cl)Cc1cc(-n2nc(C)n(C(F)F)c2=O)c(F)cc1Cl` (stereo not given), the Potency result is “inactive”.

Consider `COC(=O)c1ccccc1CS(=O)(=O)NC(=O)Nc1nc(OC)cc(OC)n1`, for which the Potency result was “inactive”. The same measure, in the same setting: for `Clc1nc(Cl)nc(Nc2ccccc2Cl)n1` the value was “inactive”. Same read-out and setting: for `CNC(=O)Oc1ccccc1C(C)C` the value was “inactive”. Still for that read-out and setting: for `CNC(=O)Oc1cc(C)c(N(C)C)c(C)c1` the value was “inactive”; for `COC[C@@H](NC(C)=O)C(=O)NCc1ccccc1`, “inactive”. Consider `CC(C)[C@]12CC(=O)[C@H](C)[C@H]1C2`, for which the Potency entry is “inactive”. Still for that read-out and setting: for `O=C(Cl)C(Cl)Cl` the value was “inactive”; for `COc1cccc([C@@]2(O)CCCC[C@@H]2CN(C)C)c1`, “inactive”; for `CC(O)CCl` (stereo not given), “inactive”. Still for that read-out and setting: for `O=C(NC(O)C(Cl)(Cl)Cl)NC(O)C(Cl)(Cl)Cl` (stereo not given) the value was “inactive”. Same read-out and setting: to `CC(=O)CN(CC(C)=O)N=O` belongs “inactive”; to `CCCCCCCCBr`, “inactive”; to `O=C1CC(=O)NC(=O)N1`, “inactive”.

In the case of `C=C(Cl)CSC(=S)N(CC)CC`, the Potency entry was “inactive”. On the same count and under the same terms, to `C=CCC1(C(C)CC)C(=O)NC(=O)NC1=O` (stereo not given) belongs “inactive”. Still for that read-out and setting: to `CCC(C(N)=O)N1CCCC1=O` (stereo not given) belongs “inactive”; to `ClCCCCCCCl`, “inactive”.

On to `O=C(Cl)c1ccccc1`, for which the Potency result was “inactive”. As for `CCCCCCC(=O)CCCCCC/C=C/C[C@@H](O)[C@H](O)[C@@](N)(CO)C(=O)O`, the activity change, negative = cytotoxic is 2.61% [at 15.8 µM] (inactive). On to `O=C1C2CC=CCC2C(=O)N1SC(Cl)(Cl)Cl` (stereo not given), for which the Potency is 43.5 µM (active) and 3.04 µM (active). Still for that read-out and setting: to `CCCN1CCC[C@@H]2Cc3[nH]ncc3C[C@H]21` belongs “inactive”.

Consider `CCc1cc(OC)c(C[C@H](C)N)cc1OC`, for which the Potency entry was “inactive”. The same measure, in the same setting: to `C[C@H]1CCCC(=O)CCC/C=C/c2cc(O)cc(O)c2C(=O)O1` belongs 21.1 µM (active); to `CS(=O)(=O)Cl`, “inactive”; to `CCCCOC(C)=O`, “inactive”. Turning to `ClC1=C(Cl)C2(Cl)C(CBr)CC1(Cl)C2(Cl)Cl` (stereo not given), the Potency was 49 µM (active) and inactive.

With `Cc1ccc(S(=O)(=O)N[C@@H](CCCCN)C(=O)CCl)cc1`, the Potency entry is “inactive”. For the compound `CCNc1nc(NCC)nc(SC)n1`, the Potency entry was “inactive”. On the same count and under the same terms, for `CCOC(=O)N(C)N=O` the value was “inactive”.
